Results as given in PubChem BioAssay (EPA / NIEHS).
Several values for one entry are separate records, joined by “and”; a condition that tells them apart may be missing. Identical values can stand only once. Records with an inconclusive call do not appear. More than one record can exist for a structure, and the calls need not agree. Activity calls are given as the source filed them. The calls were made as follows, unless noted: active = hit-call score of the fitted dose curve at least 0.9, where 1 is the maximum; inactive = score below 0.9.

Legend:
[1] = read-out: Interleukin-8 (IL8), CXCL8 (gene 3576); test: BSK_3C_IL8: BioMAP Diversity Plus: 3C Assay for Interleukin-8 (IL8) Biomarker Activity (AID 2283020); settings: primary human endothelial cells (HUVEC); actives raise or lower the signal
Outline: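 Using DMSO-treated wells as the baseline, bidirectional curve fitting was applied to ELISA-measured IL-8 from human umbilical vein endothelial cultures sampled 24 h after compound addition.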

[2] = read-out: Monokine induced gamma interferon (MIG), CXCL9 (gene 4283); test: BSK_3C_MIG: BioMAP Diversity Plus: 3C Assay for Monokine induced gamma interferon (MIG) Biomarker Activity (AID 2283021); settings: primary human endothelial cells (HUVEC); actives raise or lower the signal;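 as to AC50: MIG protein level measured by immunoassay in the treated endothelial cultures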
Outline: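 ELISA-measured MIG in dosed HUVEC 3C cultures at 24 h, analysed by bidirectional fitting with DMSO defining baseline activity.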

[3] = BSK_3C_SRB: Viability Assessment in the BioMAP Diversity Plus: 3C Assay (AID 2283023); settings: primary human endothelial cells (HUVEC);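 also: cells read 24 h after compound dosing; fitted both ways against DMSO so a hit may be signal rise or drop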
Outline: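 HUVEC, 24 h post-dose; 10% TCA fix, 0.1% SRB stain, A560 nm. Bidirectional curve fit vs DMSO negative control.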

[4] = read-out: Matrix Metallopeptidase 1 (MMP1), MMP1 (gene 4312); test: BSK_BE3C_MMP1: BioMAP Diversity Plus: BE3C Assay for Matrix Metallopeptidase 1 (MMP1) Biomarker Activity (AID 2283024); settings: primary human bronchial epithelial cells; actives raise or lower the signal
Outline: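 In this multiplexed primary-cell system, human bronchial epithelium received chemicals for 24 h before an ELISA for MMP1. Values reflect bidirectional fits normalised to the DMSO baseline.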

[5] = BSK_3C_Vis: BioMAP Diversity Plus: 3C Assay for Morphology Visualization (AID 2283025); settings: primary human endothelial cells (HUVEC);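 also: fitted both ways so gain or loss versus DMSO counts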
Outline: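 Light-microscopy morphology readout, 24 h exposure, human primary umbilical vein endothelium; analysed relative to DMSO with bidirectional fitting.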

[6] = read-out: Pselectin, SELP (gene 6403); test: BSK_4H_Pselectin: BioMAP Diversity Plus: 4H Assay for Pselectin Biomarker Activity (AID 2283026); settings: primary human endothelial cells (HUVEC); actives raise or lower the signal
Outline: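 Bidirectional fits against DMSO gave the endpoint. Cells: primary human umbilical vein endothelium, chemical-treated for 24 h before ELISA detection of P-selectin.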

[7] = BSK_4H_SRB: Viability Assessment in the BioMAP Diversity Plus: 4H Assay (AID 2283027); settings: primary human endothelial cells (HUVEC);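 also: cells exposed to compound for 24 h before staining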;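 as to AC50: curves fitted both ways versus DMSO so AC50 may be loss or gain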
Outline: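 HUVEC, 24 h post-dose; 10% TCA fix, 0.1% SRB stain, A560 nm. Total protein = overt cytotoxicity, parallel to biomarker read. Bidirectional fit vs DMSO baseline.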

[8] = BSK_BE3C_SRB: Viability Assessment in the BioMAP Diversity Plus: BE3C Assay (AID 2283028); settings: primary human bronchial epithelial cells
Outline: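 Primary human bronchial epithelium; chemical dosing, 24 h; 10% TCA fix, 0.1% SRB stain, A560; bidirectional fit vs DMSO baseline.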

[9] = read-out: Thrombomodulin, THBD (gene 7056); test: BSK_3C_Thrombomodulin: BioMAP Diversity Plus: 3C Assay for Thrombomodulin Biomarker Activity (AID 2283029); settings: primary human endothelial cells (HUVEC); actives raise or lower the signal
Outline: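 In a multiplexed primary-cell system, human umbilical vein endothelium received chemical and was assayed 24 h later for thrombomodulin by ELISA. Parallel cultures were SRB-stained (0.1% SRB after 10% TCA fixation, read at 560 nm) to flag cytotoxicity.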

[10] = read-out: Urokinase-type plasminogen activator receptor (uPAR), PLAUR (gene 5329); test: BSK_4H_uPAR: BioMAP Diversity Plus: 4H Assay for Urokinase-type plasminogen activator receptor (uPAR) Biomarker Activity (AID 2283030); settings: primary human endothelial cells (HUVEC); actives raise or lower the signal
Outline: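 HUVEC, 24 h post-dose; uPAR by ELISA; bidirectional fit vs DMSO baseline.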

[11] = read-out: Vascular endothelial growth factor receptor 2 (Homo sapiens) (UniProt P35968); test: BSK_4H_VEGFRII: BioMAP Diversity Plus: 4H Assay for Vascular endothelial growth factor receptor 2 (VEGFR2) Biomarker Activity (AID 2283031); settings: primary human endothelial cells (HUVEC); actives raise or lower the signal;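 as to AC50: cell-surface VEGFR2 protein level quantified by ELISA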
Outline: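 HUVEC (human primary), 4H system; 24 h post-dose; VEGFRII by ELISA; bidirectional curve fit vs DMSO baseline; gain or loss of signal scored.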

[12] = read-out: Human Leukocyte Antigen - DR isotype (HLADR), HLA-DRA (gene 3122); test: BSK_BE3C_HLADR: BioMAP Diversity Plus: BE3C Assay for Human Leukocyte Antigen - DR isotype (HLADR) Biomarker Activity (AID 2283032); settings: primary human bronchial epithelial cells; actives raise or lower the signal
Outline: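 BioMAP BE3C format: human bronchial epithelium, 24 h compound treatment, ELISA detection of HLA-DR, with bidirectional analysis relative to DMSO.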

[13] = read-out: Vascular cell adhesion molecule 1 (VCAM1), VCAM1 (gene 7412); test: BSK_4H_VCAM1: BioMAP Diversity Plus: 4H Assay for Vascular cell adhesion molecule 1 (VCAM1) Biomarker Activity (AID 2283033); settings: primary human endothelial cells (HUVEC); actives raise or lower the signal;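 also: cell-surface VCAM-1 protein measured by ELISA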
Outline: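 In this human endothelial (HUVEC) system, biomarker ELISA was run 24 h after compound addition, and total protein in parallel wells was assessed by SRB at 560 nm; DMSO served as negative control.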

[14] = read-out: Interferon-gamma inducible Protein 10 (IP10), CXCL10 (gene 3627); test: BSK_BE3C_IP10: BioMAP Diversity Plus: BE3C Assay for Interferon-gamma inducible Protein 10 (IP10) Biomarker Activity (AID 2283034); settings: primary human bronchial epithelial cells; actives raise or lower the signal
Outline: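 BE3C cells (human bronchial epithelial, primary); 24 h exposure; ELISA for IP-10; DMSO-referenced bidirectional fit.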

[15] = read-out: Monokine induced gamma interferon (MIG), CXCL9 (gene 4283); test: BSK_BE3C_MIG: BioMAP Diversity Plus: BE3C Assay for Monokine induced gamma interferon (MIG) Biomarker Activity (AID 2283035); settings: primary human bronchial epithelial cells; actives raise or lower the signal;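 also: MIG protein measured by ELISA in BE3C cultures after 24 h of dosing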
Outline: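 Dose cells (human primary bronchial epithelial), incubate 24 h, quantify MIG by ELISA, then fit concentration–response in both directions relative to DMSO control.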

[16] = read-out: Transforming growth factor beta 1 (TGFb1), TGFB1 (gene 7040); test: BSK_BE3C_TGFb1: BioMAP Diversity Plus: BE3C Assay for Transforming growth factor beta 1 (TGFb1) Biomarker Activity (AID 2283036;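 also: TGF-b1 protein level measured by ELISA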); settings: primary human bronchial epithelial cells; actives raise or lower the signal
Outline: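 TGF-b1 measured via ELISA, 24 h after chemical dosing of human bronchial epithelial cells (BE3C). Overt cytotoxicity assessed in parallel by SRB (0.1%, TCA-fixed, 560 nm); analysis bidirectional relative to DMSO.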

[17] = read-out: Plasminogen activator inhibitor-1 (PAI1), SERPINE1 (gene 5054); test: BSK_BE3C_PAI1: BioMAP Diversity Plus: BE3C Assay for Plasminogen activator inhibitor-1 (PAI1) Biomarker Activity (AID 2283037); settings: primary human bronchial epithelial cells; actives raise or lower the signal
Outline: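 In this multiplexed primary-cell system, bronchial epithelial cells receive test chemical and are sampled at 24 h. PAI-1 is read by ELISA, with DMSO serving as negative control for bidirectional fitting.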

[18] = read-out: urokinase plasminogen activator (uPA), PLAU (gene 5328); test: BSK_BE3C_uPA: BioMAP Diversity Plus: BE3C Assay for urokinase plasminogen activator (uPA) Biomarker Activity (AID 2283038); settings: primary human bronchial epithelial cells; actives raise or lower the signal;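 also: uPA protein level quantified by ELISA in cell cultures; uPA read one day after compound addition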
Outline: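 ELISA read-out of uPA in human lung primary bronchial epithelial cultures, 24 h post-dosing. Gain or loss of signal fitted bidirectionally relative to DMSO baseline; cytotoxicity checked in parallel cultures via SRB total protein stain.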

[19] = read-out: Urokinase-type plasminogen activator receptor (uPAR), PLAUR (gene 5329); test: BSK_BE3C_uPAR: BioMAP Diversity Plus: BE3C Assay for Urokinase-type plasminogen activator receptor (uPAR) Biomarker Activity (AID 2283039); settings: primary human bronchial epithelial cells; actives raise or lower the signal;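 also: uPAR protein level measured by ELISA on the cells; cells exposed to compound for one day before measurement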
Outline: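 Chemically treated human bronchial epithelial cells (lung primary) are assayed for uPAR by ELISA after 24 h, with data fitted in both directions using DMSO as negative control.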

[20] = biological target: human Vitamin D Receptor (VDR), VDR (gene 7421) (UniProt P11473); test: ATG_VDR_TRANS: Attagene TRANS-FACTORIAL HepG2 Assay for human Vitamin D Receptor (VDR) (AID 2283022; active = hit-call score of the fitted dose curve at least 0.9, where 1 is the maximum)
Outline: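 RT-PCR/capillary electrophoresis read-out of reporter mRNA induction in transiently transfected HepG2; 24 h dosing; chimeric NR-Gal4 (TRANS format); gain-of-signal fit against DMSO baseline.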

Measured: AC50

Chain of human Vitamin D Receptor (VDR), VDR (gene 7421) (P11473 whole entry, looked up, the tested form may be a part): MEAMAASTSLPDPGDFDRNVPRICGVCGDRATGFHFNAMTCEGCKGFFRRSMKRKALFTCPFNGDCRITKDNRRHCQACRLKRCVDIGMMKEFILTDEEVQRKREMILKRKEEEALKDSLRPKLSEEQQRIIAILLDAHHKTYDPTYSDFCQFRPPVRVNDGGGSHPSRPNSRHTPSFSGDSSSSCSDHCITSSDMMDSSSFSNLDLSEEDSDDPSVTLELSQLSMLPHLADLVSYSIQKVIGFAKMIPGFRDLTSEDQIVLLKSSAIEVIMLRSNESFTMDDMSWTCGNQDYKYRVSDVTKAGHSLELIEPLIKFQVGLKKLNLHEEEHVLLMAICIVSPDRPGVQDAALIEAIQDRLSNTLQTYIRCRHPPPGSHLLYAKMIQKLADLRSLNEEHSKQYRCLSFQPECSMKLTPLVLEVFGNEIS

COP(=O)(O)OC
not listed: [20]
inactive: all other assays above

OCC(F)(F)OC(F)(F)C(F)(F)OC(F)(F)C(F)(F)OC(F)(F)F
inactive: [20] | [4] | [8] | [9] | [11] | [12] | [13] | [14] | [17] | [18] | [19]
active: [1] 40.7 µM and 42.9 µM | [2] 38.9 µM and 48.5 µM | [3] 25.7 µM and 49.8 µM | [6] 52.2 µM and 44.9 µM | [7] 47.5 µM and 18.3 µM | [10] 50.3 µM and 44.6 µM | [11] 42.9 µM

CCCCN(CCCC)N=O
not listed: [15] | [20]
inactive: all other assays above
